High-throughput results deposited in PubChem BioAssay by National Center for Advancing Translational Sciences (NCATS).
Compounds with a hit are over-represented: about 4.4% of the library has one in this group of screens.
TRHR PAM – TRH receptor (human) allosteric enhancement | P34981 | TRHR cells, fluo-8 calcium fluorescence, EC20 TRH enhancement | enhancement, % at 2 µM | 360,000 tested, 0.66% active | AID 493056; in the data active means enhancement above about 30%; further: 0% is about no effect
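Enhancer read-out: after compound pinning and an initial kinetic agonist-mode read, an EC20 of TRH (10 nM final) was injected and fluo-8 calcium signal (Ex 480/Em 530) followed at 1 s/cycle for 100 cycles in TRHR-expressing cells.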
D1 antag – antagonists of human D1 dopamine receptor. P21728. HEK293 TREx D1 cells, calcium flux, dopamine EC80; hits give low values. activity change, negative = inhibition, % at 10 µM. 360,000 tested, 3.2% active. AID 504652; in the data active means activity change below about -30%; further: on the % scale 0 is the no-effect control and ±100 the full control effect
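Compound effects on dopamine-evoked calcium signalling were measured in tetracycline-induced HEK293 Trex D1 cells. Dopamine at EC80 followed a 180 s compound pre-read, and fluorescence was tracked kinetically for 180 s more.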
USP1-UAF1 inh – blocks the human USP1/UAF1 deubiquitinase complex; O94782; recombinant USP1/UAF1, Ub-Rhodamine cleavage fluorescence; Potency, µM (titrated, usually from 57.1 µM), for inactives: top-dose activity change, negative = inhibition, hits mostly inhibitors; 390,000 tested, 0.23% active; active means well fitted inhibition curve with a large enough effect; inconclusive means small, poorly fitted or top-dose-only effect; inactive means no such curve, though single readings can be large or run the other way; further: potency means the concentration at half of the fitted maximal effect; on the % scale 0 is the no-effect control and ±100 the full control effect; nearly all actives have a fitted effect of over 60% in size
Target sequence (O94782 whole entry, looked up): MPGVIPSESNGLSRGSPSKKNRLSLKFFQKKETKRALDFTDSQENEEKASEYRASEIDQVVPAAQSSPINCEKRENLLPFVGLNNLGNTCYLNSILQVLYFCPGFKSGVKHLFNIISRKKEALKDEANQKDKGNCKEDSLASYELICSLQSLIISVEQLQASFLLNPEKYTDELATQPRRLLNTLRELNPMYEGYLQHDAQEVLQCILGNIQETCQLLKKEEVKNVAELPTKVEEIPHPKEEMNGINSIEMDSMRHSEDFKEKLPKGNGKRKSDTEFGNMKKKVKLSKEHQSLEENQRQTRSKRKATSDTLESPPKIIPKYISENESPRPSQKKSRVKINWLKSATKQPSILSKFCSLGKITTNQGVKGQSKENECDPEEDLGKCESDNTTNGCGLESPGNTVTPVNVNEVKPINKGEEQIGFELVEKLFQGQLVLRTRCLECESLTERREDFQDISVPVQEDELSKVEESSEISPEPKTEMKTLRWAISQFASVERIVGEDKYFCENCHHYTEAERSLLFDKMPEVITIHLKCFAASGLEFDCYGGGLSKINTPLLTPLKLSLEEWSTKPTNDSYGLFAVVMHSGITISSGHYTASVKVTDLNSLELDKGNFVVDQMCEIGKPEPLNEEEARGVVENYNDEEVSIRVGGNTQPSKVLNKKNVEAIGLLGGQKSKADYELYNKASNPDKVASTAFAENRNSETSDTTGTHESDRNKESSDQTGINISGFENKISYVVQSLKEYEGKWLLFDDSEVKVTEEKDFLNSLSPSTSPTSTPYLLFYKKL
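1 nM enzyme complex + cpd, 15 min RT; start with Ub-Rho 150nM final; kinetic fluorescence ex 480/em 540, 6 reads q60 s. Buffer 50mM HEPES pH 7.8, 0.5mM EDTA, 0.1 mg/ml BSA, 1mM TCEP, 0.01% Tween-20.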
TRHR agonist – activates the human TRH receptor; P34981; 360,000 tested, 0.18% active; TRHR cells, calcium flux fluo-8, FDSS agonist mode; activation, % at 2 µM; AID 493084; further: 0% is about no effect
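Steps: seed TRHR cells overnight; add fluo-8 no-wash Ca dye, RT 30 min–1.5 h; record 10 s baseline; pin-transfer compounds; monitor fluorescence 1 cycle/s for the agonist window. Calcium increases flag candidate agonists.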
D1 agonist – human D1 receptor agonism. activation, % at 2 µM. P21728. 360,000 tested, 1% active. HEK293 T-REx D1 cells, calcium flux, agonist mode; further: 0% is about no effect
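Inducible HEK293 T-REx D1 cells, force-coupled to calcium signalling, were plated at 4000 cells/well with tetracycline and held overnight at 30 C. After no-wash calcium dye loading, compound-evoked calcium rise over 180 s flagged agonists.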
D1 potentiator – potentiators of human D1 dopamine receptor. P21728. HEK293 TREx D1 cells, calcium flux, dopamine EC20 potentiation. potentiation, % at 10 µM. 360,000 tested, 0.036% active; in the data active means potentiation above about 30%; further: 0% is about no effect
Starred values were filed as active, the others as inactive; ? = inconclusive; · = no result shown; ! = not active in a repeat. Unless noted, no stated cut-off is given here; in the data, active means activation above about 30%; inactive means the rest.

SMILES	TRHR PAM	D1 antag	USP1-UAF1 inh	TRHR agonist	D1 agonist	D1 potentiator
Cc1ccc(CNc2nc3ccccc3n3cnnc23)cc1	-0.5	-37.2*!	-9.0%	-0.3	-0.8	-4.1
O=C(O)CCC(=O)N1CCN(c2ncccn2)CC1	-6.0	-31.6*	-18.7%	0.5	3.0	2.0
O=C(Cn1ncn2c(cc3cc(F)ccc32)c1=O)NC1CCCCC1	13.7	-15.3	-16.6%	-0.3	1.8	-4.2
CCCCc1ccc(C(=O)Nc2ccc3nc(N(CC)CC)cc(C)c3c2)cc1	-2.5	9.5	-22.2%	0.3	1.1	-0.6
O=C(Nc1ccccc1Cc1ccccc1)c1ccccc1NS(=O)(=O)c1ccc(Cl)s1	-3.1	-59.7*	-15.9%	1.7	28.3	-6.6
Cc1cc2c(s1)c1cnn(Cc3c(F)c(F)c(C)c(F)c3F)c(=O)c1n2C	0.5	13.2	·	-0.4	0.8	6.5
Fc1cccc(Cl)c1CNc1ccc(N2CCCC2)cc1	3.0	-4.7	-24.3%	-0.1	-0.9	6.8
Cc1ccc(OCCCC(=O)Nc2ccc(Br)cc2)cc1	2.7	-66.9*	-2.9%	-0.4	5.2	-12.7
O/N=C(\c1ccc(Cl)cc1)c1cc2ccccc2o1	-0.9	-16.1	-7.0%	0.6	32.0*	-2.5
C/C=C/c1cc(CN2CCN(c3ccc(OC)cc3)CC2)c(O)c(OC)c1	0.7	29.1	-7.4%	-1.2	0.1	3.6
CC(=O)NC(NC(=S)Nc1ccc(N=Nc2ccccc2)cc1)C(Cl)(Cl)Cl (centres undefined)	-2.5	-44.0*	-7.4%	-0.4	16.5	-9.5
CCCCNC(=O)Nc1nc2ccccc2s1	3.3	-17.0	-21.4%	0.2	0.2	-3.5
Cc1cc(C)n2c(SCC(C)C)nnc2n1	33.2*	-16.1	-11.1%	0.2	0.0	-0.9
COc1ccc(S(=O)(=O)c2cn(C)c3cc(N4CCCCCC4)c(F)cc3c2=O)cc1	21.8	-4.8	0.0%	-0.1	3.5	-0.1
COc1ccc(N2CCN(Cc3nc4c(c(=O)n(C)c(=O)n4C)n3C(C)C)CC2)cc1	-1.1	-4.4	?	-0.2	-1.1	-1.8
COc1ccccc1CNC(=O)c1oc2ccc(S(=O)(=O)N3CCCCC3)cc2c1C	-0.6	9.7	?	-0.6	-0.9	-0.3
O=C(CC(c1ccccc1)c1ccccc1)Nc1nn[nH]n1	-3.4	-31.3*	-12.5%	0.9	4.5	-2.2
CC(OC(=O)c1ccccc1NS(=O)(=O)c1cccc(C(F)(F)F)c1)C(=O)N(C)Cc1ccccc1 (centres undefined)	-4.5	-7.0	?	0.5	5.3	3.1
CC(=O)Nc1ccc(S(=O)(=O)N2CCN(CCc3ccccc3)CC2)cc1	-2.9	-33.2*	-7.4%	0.2	4.4	-5.6
Cc1ccc(C)c(NC(=O)Nc2cc3c(cc2N2CCCCC2)n(C)c(=O)n3C)c1	-8.9	3.0	-26.1%	0.6	0.4	-5.2
N#C/C(=C\c1ccc([N+](=O)[O-])o1)c1nc2ccccc2[nH]1	-4.7	9.8	-21.1%	16.5	40.9*	-6.0
COc1ccccc1C(=O)Nc1cccc(OCc2cc(=O)n3c4c(sc3n2)CCCC4)c1	-2.6	-20.0	-5.2%	0.5	2.3	-3.8
CCOc1ccc(C(=O)C(CCC(CN(C)C)C(=O)c2ccc(OCC)cc2)CN(C)C)cc1 (centres undefined)	-1.4	12.6	-13.9%	-0.1	35.5*	-10.2
CCOC(=O)c1noc2nc(C)n(Cc3cccc(C#N)c3)c(=O)c12	-3.6	0.2	-7.1%	-0.3	-0.3	-2.1
O=C(Nn1cnc2ccccc2c1=O)C1CCCCC1	8.9	-30.4*	?	-0.4	2.8	0.6
SMILES	TRHR PAM	D1 antag	USP1-UAF1 inh	TRHR agonist	D1 agonist	D1 potentiator
CC(C)CC1NC(=O)N(CC(=O)NC2CCCc3ccccc32)C1=O (centres undefined)	-6.1	-36.3*	-5.2%	-0.1	-0.1	-2.4
COc1cc(/C=C2\C(C)=C(C#N)c3nc(N)c(C#N)c(C)c32)ccc1OCC(=O)O	-7.2	-57.2*	-19.1%	1.5	4.1	-4.4
Cc1ccc(S(=O)(=O)N2CCCCC2)cc1NC(=O)Cn1ccsc1=N	-7.3	-39.1*	-13.9%	0.3	3.3	-7.8
CC(=O)c1cc(F)c(N2CCN(C(=O)c3ccco3)CC2)cc1C	0.5	-31.7*	-12.9%	-0.4	22.2	-6.2
O=C(CN1C(=O)c2cccc3cccc1c23)Nc1ccccc1Br	0.3	11.4	-11.0%	0.1	-0.9	-2.9
Cc1cc(C)nc(SCC(=O)OCC(=O)Nc2nc3ccccc3s2)n1	2.5	-5.7	-8.2%	-0.5	31.3*	0.5
O=C(CSc1nnc(-c2cccc(Br)c2)o1)N1CCOCC1	31.2*	-7.8	2.7%	-1.1	4.0	-2.3
CCOc1ccc(CC(=O)NCCS(=O)(=O)N2CCN(c3ccc(OC)cc3)CC2)cc1	3.4	5.2	-8.6%	0.2	4.5	-1.3
CCOC(=O)c1c(C)[nH]c(C(=O)OC)c1CCC(=O)OC	2.6	-36.1*	-9.6%	-0.5	0.5	-3.2
Cc1c(C)n(Cc2ccc(F)cc2)c2ccc(C(=O)NCCN3CCOCC3)cc12	-2.1	-30.0*	-22.6%	-0.3	5.8	-18.8
Cc1ccccc1OCCCCc1c(C)n[nH]c1C	0.0	-25.4	-12.0%	-0.9	8.3	-4.5
COc1cccc(-c2cc(C(F)(F)F)c3c(N)c(C#N)sc3n2)c1	16.5	-9.3	·	4.7	34.3*	16.9
CCN(CC)S(=O)(=O)c1ccc(N=NC2=C(O)CCCC2=O)cc1	0.3	-11.8	-19.6%	-0.1	1.3	1.9
CCC(=O)NC(c1ccc(C)s1)c1cc(Cl)c2cccnc2c1O (centres undefined)	3.8	-57.8*	·	1.2	9.7	-7.4
COc1cc(OC)c(NC(=O)c2nn(C)c3c2COc2ccccc2-3)cc1Cl	-4.5	-22.4	24.0%	-1.0	5.2	-4.5
COCCN(C(=O)CSc1nnc(Nc2ccc(C)cc2)s1)c1c(N)n(CC(C)C)c(=O)[nH]c1=O	14.2	-5.9	-1.4%	-0.1	2.3	36.2*
COc1ccccc1-c1ccc(/C=C2/C=C(C)OC2=O)o1	5.5	-20.3	-18.3%	5.1	3.5	-17.5
CN1C/C(=C\c2ccc(N3CCOCC3)cc2)C(=O)/C(=C/c2ccc(N3CCOCC3)cc2)C1	-6.1	7.5	?	21.2	46.1*	-4.0
CCOC(=O)C1C(=O)CC(C)(O)C(C(=O)OCC)C1c1ccc(Br)cc1 (centres undefined)	5.3	-30.0*	-9.5%	-0.1	6.7	-9.9
Cc1cccc(N(CC(N)=O)C2SC(=O)N(Cc3cccc(C(=O)O)c3)C2=O)c1 (centres undefined)	-0.4	-17.0	-5.3%	1.0	1.6	-1.9
O=C(Nc1ccc(Oc2ccccc2)cc1)c1ccc(F)c(S(=O)(=O)N2CCN(c3ccccc3F)CC2)c1	-0.7	-7.5	-16.7%	0.4	-0.6	0.8
